Measurements published in the supplement of paper PMC7156485.
± gives the standard deviation of the averaged measurements.

Tested on: HCC1569
Test: cell number relative to DMSO (% of DMSO); higher = more cells (less growth inhibition / toxicity)
Conditions: concentration: 10 µM; 24 h
Outline: (§1)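 Treatment: HCC1569 and TDF cells, 800 per well in 384-well plates with RPMI and 10% FBS, were given compounds at 10 µM for 24 h at 37 °C, in triplicate. Readout: after 3.7% formaldehyde fixation, cells were stained with a rabbit anti-H1.0 antibody, an AlexaFluor 647 secondary and DAPI. Reported values are H1.0 nuclear intensity or cell number as percent of the plate control, taken as the median of replicates, with positional smoothing for HCC1569.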
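Note: TDF denotes transformed human dermal fibroblasts of mesenchymal origin.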

Row | SMILES | cell number
1 | CC(C)NCC(O)c1ccc2ccccc2c1.Cl (configuration not stated) [Pronethalol.HCl] | 101
2 | Cc1[nH]c2ccccc2c1CCNC(=O)c1cccs1 [N-[2-(2-methyl-1H-indol-3-yl)ethyl]-2-thiophenecarboxamide] | 102
3 | OCC1NC(CO)C(O)C1O [(2R,5R)-Bis(hydroxymethyl)-(3R,4R)-dihydroxypyrrolidine] | 102
4 | NC(=O)c1ncn(C2OC(CO)C(O)C2O)c1O (configuration not stated) [Mizoribine] | 101
5 | CC1OC(Oc2c(-c3ccc(O)c(O)c3)oc3cc(O)cc(O)c3c2=O)C(O)C(O)C1O (configuration not stated) [Quercitrin] | 97.5
6 | CCCN(CCC)C(=O)C(CCC(=O)O)NC(=O)c1ccccc1 (configuration not stated) [Proglumide] | 109
7 | Cn1cnc2cc3c(Nc4cccc(Br)c4)ncnc3cc21 | 92.4
8 | O=c1[nH]c2cc(C(F)(F)F)ccc2n1-c1cc(C(F)(F)F)ccc1O | 101
9 | O=c1cc(-c2ccc(O)cc2)oc2cc(O)c(C3OC(CO)C(O)C(O)C3O)c(O)c12 (configuration not stated) [Isovitexin] | 99.9
10 | CN(c1ccccc1CNc1nc(Nc2ccc3c(c2)CC(=O)N3)ncc1C(F)(F)F)S(C)(=O)=O | 54.4
11 | Cc1ccc(F)c(NC(=O)Nc2ccc(-c3cccc4[nH]nc(N)c34)cc2)c1 | 92.4
12 | COc1cc2ncn(-c3cc(OCc4ccc(S(C)(=O)=O)cc4)c(C(N)=O)s3)c2cc1OC [Polo-like Kinase Inhibitor I] | 104
13 | CN(C)CCC(c1ccc(Br)cc1)c1ccccn1.O=C(O)C=CC(=O)O (single isomer, unassigned; (+)) [(+)-Brompheniramine maleate] | 96.5
14 | CC1(NC(=O)CBr)CCC(C(C)(C)NCC(O)COc2cccc3[nH]ccc23)CC1 (racemic) | 95.8
15 | CC1=C(C)C(=O)C(CCCCC#CCCCC#CCO)=C(C)C1=O [Docebenone] | 93.3
16 | COc1ccc(Cl)cc1C(=O)NCCc1ccc(S(=O)(=O)NC(=O)NC2CCCCC2)cc1 [Glibenclamide] | 101
17 | CC#CC1(O)CCC2C3CCC4=CC(=O)CCC4=C3C(c3ccc(N(C)C)cc3)CC21C (configuration not stated) [Mifepristone] | 101 ± 8.2
18 | CC1(C)CCCC2(C)C1CCC1(C)OC(=O)CC12 [(3aR)-(+)-Sclaerolide] | 99
19 | CCC=CCC=CCC=CCC=CCC=CCC=CCCC(=O)OC(COCCCCCCCCCCCCCCCC)COP(=O)([O-])OCC[N+](C)(C)C (configuration not stated) | 105
20 | CCOC(=O)c1cnc2c(cnn2CC)c1NN=C(C)C.Cl [Etazolate hydrochloride] | 107
21 | COC(=O)[C@H](Cc1ccc([N+](=O)[O-])cc1)NC(=O)c1cccc2ccccc12 [methyl (2S)-2-(1-naphthoylamino)-3-(4-nitrophenyl)propanoate] | 92.4
22 | CNCC(O)c1cccc(O)c1.Cl (configuration not stated) [Phenylephrine hydrochloride] | 107
23 | COc1cc2nc(N3CCN(C(=O)C4=CC5C=CC4CC5)CC3)nc(N)c2cc1OC (configuration not stated) [Prazobind] | 101
24 | CCC(C)SSc1ncc[nH]1 (configuration not stated) [2-(sec-butyldisulfanyl)-1H-imidazole] | 83.7
25 | CC[C@H](NC(=O)c1c(O)c(-c2ccccc2)nc2ccccc12)c1ccccc1 | 101
26 | Cc1ccc(-c2ncc(Cl)cc2-c2ccc(S(C)(=O)=O)cc2)cn1 [Etoricoxib] | 106
27 | CC(NC(=O)C(C#N)=Cc1ccc(O)c(O)c1)c1ccccc1 (configuration not stated) [Tyrphostin AG 835] | 87.3

Tested on: TDF
Test: as above
Conditions: concentration: 10 µM; 24 h
Outline: as §1

Row | SMILES | cell number
28 | CCCNC(C)C(=O)Nc1ccccc1C.Cl (configuration not stated) [Prilocaine hydrochloride] | 107
29 | Cc1ccc(OCC(O)C(C)NC(C)C)c2c1CCC2.Cl (configuration not stated) [ICI 118,551 hydrochloride] | 104
30 | FC(F)(F)c1cc(NC(=S)Nc2ccc(Br)cc2-c2nn[nH]n2)cc(C(F)(F)F)c1 | 85.6
31 | CCOC(=O)c1c(C)[nH]c(C=C2C(=O)Nc3ccccc32)c1C [VEGF Receptor 2 Kinase Inhibitor I] | 97.1
32 | O=C([O-])c1cc2cc(Cc3cccnc3)ccc2o1.[Na+] [Furegrelate sodium] | 102
33 | Nc1c(Br)cc(Br)cc1CNC1CCC(O)CC1 (configuration not stated) [Ambroxol] | 109 ± 5.6
34 | CCCCCC(O)C=CC1C(O)CC(O)C1CC=CCCCC(=O)O (stereo not drawn) [8-Epi-prostaglandin F2a] | 110
35 | CCCCCCCCCCCCCC=CC(O)C(CO)NC(=O)CCCCCCCCCCCCCCC (configuration not stated) [C16 Ceramide] | 95.3
36 | CN1C(C)(C)CCCC1(C)C.O=C(O)C(O)C(O)C(=O)O [Pempidine tartrate] | 94.9
37 | CS(=O)(=O)O.N=C(N)SCCc1ccc(OCc2ccc([N+](=O)[O-])cc2)cc1 | 78.2
38 | CCCCCCCCCCCCCCCC(=O)NC(CN1CCOCC1)C(O)c1ccccc1 (racemic) | 94.8
39 | COc1ccc(C=Cc2cc(OC)cc(=O)o2)cc1 [Yangonin] | 80.2
40 | Cl.Oc1ccc(Nc2nc(-c3ccc(Cl)cc3)cs2)cc1 [Sphingosine Kinase Inhibitor] | 75.1
41 | CC(C)NCC(O)c1ccc2ccccc2c1.Cl (configuration not stated) [Pronethalol.HCl] | 107
42 | Cc1[nH]c2ccccc2c1CCNC(=O)c1cccs1 [N-[2-(2-methyl-1H-indol-3-yl)ethyl]-2-thiophenecarboxamide] | 95.5
43 | OCC1NC(CO)C(O)C1O [(2R,5R)-Bis(hydroxymethyl)-(3R,4R)-dihydroxypyrrolidine] | 101
44 | NC(=O)c1ncn(C2OC(CO)C(O)C2O)c1O (configuration not stated) [Mizoribine] | 99.2
45 | CC1OC(Oc2c(-c3ccc(O)c(O)c3)oc3cc(O)cc(O)c3c2=O)C(O)C(O)C1O (configuration not stated) [Quercitrin] | 106
46 | CCCN(CCC)C(=O)C(CCC(=O)O)NC(=O)c1ccccc1 (configuration not stated) [Proglumide] | 112
47 | Cn1cnc2cc3c(Nc4cccc(Br)c4)ncnc3cc21 | 114

Row | SMILES | cell number
48 | O=c1[nH]c2cc(C(F)(F)F)ccc2n1-c1cc(C(F)(F)F)ccc1O | 95.9
49 | O=c1cc(-c2ccc(O)cc2)oc2cc(O)c(C3OC(CO)C(O)C(O)C3O)c(O)c12 (configuration not stated) [Isovitexin] | 109
50 | CN(c1ccccc1CNc1nc(Nc2ccc3c(c2)CC(=O)N3)ncc1C(F)(F)F)S(C)(=O)=O | 22.4
51 | Cc1ccc(F)c(NC(=O)Nc2ccc(-c3cccc4[nH]nc(N)c34)cc2)c1 | 90.1
52 | COc1cc2ncn(-c3cc(OCc4ccc(S(C)(=O)=O)cc4)c(C(N)=O)s3)c2cc1OC [Polo-like Kinase Inhibitor I] | 96.2
53 | CN(C)CCC(c1ccc(Br)cc1)c1ccccn1.O=C(O)C=CC(=O)O (single isomer, unassigned; (+)) [(+)-Brompheniramine maleate] | 79.5
54 | CC1(NC(=O)CBr)CCC(C(C)(C)NCC(O)COc2cccc3[nH]ccc23)CC1 (racemic) | 98.3
55 | CC1=C(C)C(=O)C(CCCCC#CCCCC#CCO)=C(C)C1=O [Docebenone] | 75.3
56 | COc1ccc(Cl)cc1C(=O)NCCc1ccc(S(=O)(=O)NC(=O)NC2CCCCC2)cc1 [Glibenclamide] | 105
57 | CC#CC1(O)CCC2C3CCC4=CC(=O)CCC4=C3C(c3ccc(N(C)C)cc3)CC21C (configuration not stated) [Mifepristone] | 111 ± 13
58 | CC1(C)CCCC2(C)C1CCC1(C)OC(=O)CC12 [(3aR)-(+)-Sclaerolide] | 105
59 | CCC=CCC=CCC=CCC=CCC=CCC=CCCC(=O)OC(COCCCCCCCCCCCCCCCC)COP(=O)([O-])OCC[N+](C)(C)C (configuration not stated) | 100
60 | CCOC(=O)c1cnc2c(cnn2CC)c1NN=C(C)C.Cl [Etazolate hydrochloride] | 101
61 | COC(=O)[C@H](Cc1ccc([N+](=O)[O-])cc1)NC(=O)c1cccc2ccccc12 [methyl (2S)-2-(1-naphthoylamino)-3-(4-nitrophenyl)propanoate] | 95
62 | CNCC(O)c1cccc(O)c1.Cl (configuration not stated) [Phenylephrine hydrochloride] | 101
63 | COc1cc2nc(N3CCN(C(=O)C4=CC5C=CC4CC5)CC3)nc(N)c2cc1OC (configuration not stated) [Prazobind] | 102
64 | CCC(C)SSc1ncc[nH]1 (configuration not stated) [2-(sec-butyldisulfanyl)-1H-imidazole] | 105
65 | CC[C@H](NC(=O)c1c(O)c(-c2ccccc2)nc2ccccc12)c1ccccc1 | 98.3
66 | Cc1ccc(-c2ncc(Cl)cc2-c2ccc(S(C)(=O)=O)cc2)cn1 [Etoricoxib] | 97.1
67 | CC(NC(=O)C(C#N)=Cc1ccc(O)c(O)c1)c1ccccc1 (configuration not stated) [Tyrphostin AG 835] | 87.3
